Experimental data published in PubChem BioAssay (NCI).
This is part of a sample that, as a whole, favours compounds with a hit. Of some 79,000 tested, about 15% had one in any assay. Calls of active or inactive are those of the source. Rule as the data show it: active = growth inhibition above about 70%; inactive = the rest.

Columns and labels:
[1] = NCI Yeast Anticancer Drug Screen. Data for the rad52 strain (AID 147);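 also: 0% = growth of vehicle-treated control cultures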; details: S. cerevisiae rad52 mutant growth inhibition, hits give high values
Method in brief: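 The repair-mutant yeast strain was incubated with compounds, then growth was read and inhibition derived relative to vehicle.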

[2] = NCI Yeast Anticancer Drug Screen. Data for the wt1 strain (AID 149);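 also: 0% = growth of vehicle-treated wt1 cultures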; details: S. cerevisiae wt1 strain (SPY 50644) growth inhibition, hits give high values
Method in brief: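 Compounds are added to wt1 yeast cultures. Growth is then measured. Inhibition is expressed relative to vehicle-treated controls.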

[3] = NCI Yeast Anticancer Drug Screen. Data for the rad50EPP+ strain (AID 151);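 also: 0% = growth of vehicle-treated control cultures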; details: S. cerevisiae rad50 mutant strain, hits give high values
Method in brief: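 Vehicle-normalised growth inhibition; rad50EPP+ yeast strain, altered in DNA damage repair, compound-treated.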

[4] = NCI Yeast Anticancer Drug Screen. Data for the mgt1 strain (AID 153); details: S. cerevisiae mgt1 mutant growth inhibition, hits give high values
Method in brief: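 Vehicle-normalized growth inhibition is determined in mgt1 yeast, a strain selected for a defined alteration in DNA repair or cell cycle control.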

[5] = NCI Yeast Anticancer Drug Screen. Data for the rad50 strain (AID 155);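 also: 0% = growth of vehicle-only cultures of the same strain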; details: S. cerevisiae rad50 strain growth inhibition, hits give high values
Method in brief: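 Inhibition values express reduced yeast growth in compound-treated cultures relative to vehicle-treated controls.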

[6] = NCI Yeast Anticancer Drug Screen. Data for the rad14 strain (AID 159);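 also: 0% = growth of vehicle-treated control cultures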; details: S. cerevisiae rad14 strain growth inhibition, hits give high values
Method in brief: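 A mutant yeast strain defective in DNA damage repair is treated with compound; inhibition of its growth is scored against untreated, vehicle-exposed cultures.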

[7] = NCI Yeast Anticancer Drug Screen. Data for the sgs1 mgt1 strain (AID 161);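 also: 0% = growth of cultures given vehicle only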; details: S. cerevisiae sgs1 mgt1 strain, hits give high values
Method in brief: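 Yeast cells carrying a defined DNA-repair defect were exposed to test compounds. Growth inhibition was measured relative to vehicle-treated controls.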

[8] = NCI Yeast Anticancer Drug Screen. Data for the CLN2oe strain (AID 163);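 also: 0% = growth of vehicle-only control cultures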; details: S. cerevisiae CLN2oe strain, hits give high values
Method in brief: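 Compounds are applied to yeast harbouring a defined cell-cycle control change; reduced growth compared with vehicle-treated controls gives the value.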

[9] = NCI Yeast Anticancer Drug Screen. Data for the cln2 rad14 strain (AID 165);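 also: 0% = growth equal to vehicle treated cultures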; details: S. cerevisiae cln2 rad14 strain, hits give high values
Method in brief: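 Readout is yeast growth inhibition versus vehicle-treated controls, using a strain with cln2 and rad14 alterations exposed to compound.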

[10] = NCI Yeast Anticancer Drug Screen. Data for the bub3 strain (AID 167); details: S. cerevisiae bub3 mutant strain, hits give high values
Method in brief: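 Steps: expose the mutant yeast strain to compound; grow alongside vehicle-treated cultures; measure growth; express inhibition against the vehicle cultures.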

[11] = NCI Yeast Anticancer Drug Screen. Data for the wt2 strain (AID 169);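 also: 0% = growth of vehicle-treated yeast cultures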; details: S. cerevisiae wt2 strain growth inhibition, hits give high values
Method in brief: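 Against vehicle-treated controls, the growth of yeast exposed to each compound was compared, and the inhibition was recorded.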

[12] = NCI Yeast Anticancer Drug Screen. Data for the mlh1 strain (AID 171);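 also: 0% = growth of vehicle-treated control cultures of the same strain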; details: S. cerevisiae mlh1 strain growth inhibition, hits give high values
Method in brief: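 Measured: yeast growth. Reference: vehicle-treated controls. Organism: strain with a defined alteration affecting DNA damage repair or cell cycle control, treated with compound.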

[13] = NCI Yeast Anticancer Drug Screen. Data for the sgs1 strain (AID 173);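 also: 0% = growth of vehicle-only control cultures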; details: S. cerevisiae sgs1 mutant, hits give high values
Method in brief: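 Each compound was added to cultures of the altered yeast strain. Growth was recorded, and inhibition was derived by comparison with vehicle controls.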

[14] = NCI Yeast Anticancer Drug Screen. Data for the mlh1 rad18 strain (AID 175); details: S. cerevisiae mlh1 rad18 strain growth inhibition, hits give high values
Method in brief: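 Genetically defined yeast (DNA repair-deficient) exposed to compounds; growth inhibition determined relative to vehicle.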

[15] = NCI Yeast Anticancer Drug Screen. Data for the rad18 strain (AID 177); details: S. cerevisiae rad18 mutant growth inhibition, hits give high values
Method in brief: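 Vehicle-treated cultures served as the baseline for scoring compound-induced growth inhibition in DNA-repair-mutant yeast.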

[16] = NCI Yeast Anticancer Drug Screen. Data for the mec2-1 strain (AID 157); details: S. cerevisiae mec2-1 strain, hits give high values
Method in brief: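 Mutant yeast (mec2-1) grown with compound; growth inhibition relative to vehicle control reported.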

[17] = at 5.0 µM (retest, dose inferred, filed as 0.5)
[18] = at 50.0 µM (retest, dose inferred, filed as 5.0)

Measured: growth inhibition

COC(=O)Nc1cn2ccc(C(Cl)=C(Cl)Cl)cc2n1
active: [14]; [18] 78%
inactive: [1]; at 1.2 µM -12% | [1]; at 3.7 µM -17% | [1]; at 11.0 µM -21% | [1]; at 33.0 µM -33% | [1]; at 100.0 µM -16% | [2]; at 1.2 µM -16% | [2]; at 3.7 µM -21% | [2]; at 11.0 µM -33% | [2]; at 33.0 µM -29% | [2]; at 100.0 µM -33% | [3]; at 1.2 µM -27% | [3]; at 3.7 µM -19% | [3]; at 11.0 µM -32% | [3]; at 33.0 µM -27% | [3]; at 100.0 µM -28% | [4]; at 1.2 µM -21% | [4]; at 3.7 µM -17% | [4]; at 11.0 µM -29% | [4]; at 33.0 µM -24% | [4]; at 100.0 µM -22% | [5]; at 1.2 µM -22% | [5]; at 3.7 µM -32% | [5]; [17] 21% | [5]; at 11.0 µM -35% | [5]; at 33.0 µM -36% | [5]; [18] 29% | [5]; at 50.0 µM -4.2% | [5]; at 100.0 µM -32% | [6]; at 1.2 µM 18% | [6]; at 3.7 µM -11% | [6]; at 11.0 µM 1% | [6]; at 33.0 µM -13% | [6]; at 100.0 µM -17% | [7]; [17] 28% | [7]; [18] 40% | [7]; at 50.0 µM -27.6% | [8]; at 1.2 µM 42% | [8]; at 3.7 µM 27% | [8]; at 11.0 µM 35% | [8]; at 33.0 µM 21% | [8]; at 100.0 µM 18% | [9]; [17] 7% | [9]; [18] 21% | [9]; at 50.0 µM -5.65% | [10]; at 1.2 µM -8% | [10]; at 3.7 µM -14% | [10]; [17] 24% | [10]; at 11.0 µM -28% | [10]; at 33.0 µM -21% | [10]; [18] 29% | [10]; at 50.0 µM -24.1% | [10]; at 100.0 µM -20% | [11]; at 1.2 µM -40% | [11]; at 3.7 µM -33% | [11]; at 11.0 µM -50% | [11]; at 33.0 µM -49% | [11]; at 100.0 µM -53% | [12]; at 1.2 µM 29% | [12]; at 3.7 µM 23% | [12]; at 11.0 µM 14% | [12]; at 33.0 µM 10% | [12]; at 100.0 µM 12% | [13]; at 1.2 µM 6% | [13]; at 3.7 µM 2% | [13]; at 11.0 µM -18% | [13]; at 33.0 µM -16% | [13]; at 100.0 µM -11% | [14]; [17] 65% | [14]; at 50.0 µM -12.5% | [15]; at 1.2 µM -16% | [15]; at 3.7 µM -22% | [15]; at 11.0 µM -13% | [15]; at 33.0 µM -39% | [15]; at 100.0 µM -46%

CCC(C)NC1=NCC(C)S1 (stereo not drawn)
inactive: [1]; at 1.2 µM -9% | [1]; at 3.7 µM -12% | [1]; at 11.0 µM -12% | [1]; at 33.0 µM -29% | [1]; at 100.0 µM -17% | [2]; at 1.2 µM -22% | [2]; at 3.7 µM -14% | [2]; at 11.0 µM -24% | [2]; at 33.0 µM -34% | [2]; at 100.0 µM -28% | [3]; at 1.2 µM -40% | [3]; at 3.7 µM -38% | [3]; at 11.0 µM -27% | [3]; at 33.0 µM -37% | [3]; at 100.0 µM -75% | [4]; at 1.2 µM -18% | [4]; at 3.7 µM -15% | [4]; at 11.0 µM -13% | [4]; at 33.0 µM -19% | [4]; at 100.0 µM -25% | [5]; at 1.2 µM -29% | [5]; at 3.7 µM -20% | [5]; [17] 44% | [5]; at 11.0 µM -32% | [5]; at 33.0 µM -34% | [5]; [18] 41% | [5]; at 50.0 µM 64.1% | [5]; at 100.0 µM -33% | [16]; at 1.2 µM -40% | [16]; at 3.7 µM -48% | [16]; [17] 42% | [16]; at 11.0 µM -63% | [16]; at 33.0 µM -51% | [16]; [18] 36% | [16]; at 50.0 µM 28.9% | [16]; at 100.0 µM -39% | [7]; [17] -9% | [7]; [18] 30% | [7]; at 50.0 µM 58.2% | [8]; at 1.2 µM -5% | [8]; at 3.7 µM 1% | [8]; at 11.0 µM -9% | [8]; at 33.0 µM 0% | [8]; at 100.0 µM -8% | [9]; [17] 44% | [9]; [18] 49% | [9]; at 50.0 µM 65.7% | [10]; at 1.2 µM -6% | [10]; at 3.7 µM -9% | [10]; [17] 19% | [10]; at 11.0 µM -8% | [10]; at 33.0 µM -16% | [10]; at 50.0 µM 57.7% | [10]; at 100.0 µM -17% | [11]; at 1.2 µM -20% | [11]; at 3.7 µM -21% | [11]; at 11.0 µM -28% | [11]; at 33.0 µM -26% | [11]; at 100.0 µM -22% | [12]; at 1.2 µM -27% | [12]; at 3.7 µM -27% | [12]; at 11.0 µM -22% | [12]; at 33.0 µM -36% | [12]; at 100.0 µM -42% | [13]; at 1.2 µM -26% | [13]; at 3.7 µM -21% | [13]; at 11.0 µM -16% | [13]; at 33.0 µM -38% | [13]; at 100.0 µM -29% | [14]; [17] 47% | [14]; [18] 27% | [14]; at 50.0 µM 62.6% | [15]; at 1.2 µM -12% | [15]; at 3.7 µM 0% | [15]; at 11.0 µM -6% | [15]; at 33.0 µM -26% | [15]; at 100.0 µM -32%
active: [10]; [18] 98%
